A selection: hits, their analogues and other compounds. The true share with any hit is near 21%.
ELG1 DNA repair = ELG1-dependent DNA repair inhibition; Potency, µM (highest dose often 46.1 µM), for inactives: top-dose activity change, negative = inhibition, most hits filed as inhibitors; hit rate 2.3% among 330,000; HEK293T ELG1-luciferase reporter, luminescence, 16 h; DNA damage induced by 5-fluorouridine; further: potency means the concentration at half of the fitted maximal effect; nearly all actives have a fitted effect of over 55% in size
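DMSO vehicle served as the neutral condition. Each well held 2,000 cells given 5-fluorouridine plus compound; after 16 hr at 37 °C/5% CO2, ONE-Glo was added and luciferase measured 30 min later.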
RORg inh = inhibitors of mouse ROR gamma transcriptional activity. Drosophila S2 Gal4-RORgamma UAS-luciferase reporter, 20 h. hit rate 5.4% among 310,000. Potency, µM (doses to about 53.6 µM), inactives show top-dose activity change, negative = inhibition, most hits filed as inhibitors. P51450; further: potency means the concentration at half of the fitted maximal effect; nearly all actives have a fitted effect of over 60% in size
Target sequence (P51450 whole entry, looked up, the tested form may be a part): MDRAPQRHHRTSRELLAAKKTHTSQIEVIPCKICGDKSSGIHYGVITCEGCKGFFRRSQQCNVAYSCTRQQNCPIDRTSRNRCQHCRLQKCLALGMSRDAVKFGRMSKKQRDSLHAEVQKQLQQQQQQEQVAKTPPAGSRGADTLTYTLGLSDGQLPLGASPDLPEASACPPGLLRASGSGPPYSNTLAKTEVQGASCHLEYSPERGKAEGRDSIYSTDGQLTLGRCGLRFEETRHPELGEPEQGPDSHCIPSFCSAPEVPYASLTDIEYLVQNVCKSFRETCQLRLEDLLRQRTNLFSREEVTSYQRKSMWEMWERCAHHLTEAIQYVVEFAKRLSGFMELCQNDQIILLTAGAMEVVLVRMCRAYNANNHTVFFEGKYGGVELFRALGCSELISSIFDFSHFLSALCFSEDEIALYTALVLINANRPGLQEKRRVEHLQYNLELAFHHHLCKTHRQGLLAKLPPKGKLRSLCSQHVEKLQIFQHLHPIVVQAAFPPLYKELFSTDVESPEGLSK
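Drosophila S2 cells stably expressing Gal4-DBD/mouse RORγ fusion under metallothionein promoter plus UAS-luciferase; compound 1 h, then 700 uM CuSO4 induction for 20 h at ambient temperature; inhibition read as reduced luminescence.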
DT40 TDP1 CPT = growth inhibition of DT40 Tdp1-/-;hTDP1 cells with camptothecin (screen for TDP1 inhibitors); chicken DT40 Tdp1-/-;hTDP1 cells + 20 nM CPT, ATP luminescence, 48 h; Potency, µM (titrated, usually from 46.2 µM), inactives show at the highest dose activity change, negative = growth inhibition, most hits filed as inhibitors; hit rate 12% among 420,000; AID 686979; further: potency means the concentration at half of the fitted maximal effect; nearly all actives have a fitted effect of over 55% in size
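Chicken DT40 Tdp1-/- cells complemented with human TDP1, 400 cells/well, exposed to compounds plus 20 nM camptothecin for at least 48 h at 37 C; viability read as ATP content by CellTiter-Glo luminescence.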
TDP1 cell noCPT = qHTS for Inhibitors of human tyrosyl-DNA phosphodiesterase 1 (TDP1): qHTS in cells in absence of CPT; DT40 Tdp1-/- hTDP1 cells, no CPT, ATP luminescence, 48 h; Potency, µM (titrated, usually from 46.2 µM), for inactives: top-dose activity change, negative = growth inhibition, most hits filed as inhibitors; hit rate 15% among 420,000; AID 686978, 2013; further: potency means the concentration at half of the fitted maximal effect; nearly all actives have a fitted effect of over 55% in size
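Readout: luminescence from CellTiter-Glo after 30 min in the dark at RT. Cells: DT40 Tdp1-/- with stable hTDP1, 400/well. Exposure: compounds alone, ≥48 hr, 37 °C.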
Gal4-VP16 FLuc = inhibits Gal4-VP16 luciferase reporter, ROR gamma counter-screen; hit rate 3.5% among 310,000; Potency, µM (titrated, usually from 53.6 µM), inactives show at the top dose activity, negative = inhibition, usual class: inhibitors; Drosophila S2 Gal4-VP16 UAS-luciferase, luminescence, 20 h;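 further: Gal4-VP16 expression switched on by copper sulfate through the metallothionein promoter; potency means the concentration at half of the fitted maximal effect; nearly all actives have a fitted effect of over 50% in size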
IL-1B inflam inh = inhibitors of inflammasome signaling (IL-1 beta secretion). THP-1 LPS/ATP IL-1B secretion, AlphaLISA, 16 h; active compounds read low. activity change, % at 57.5 µM. hit rate 4.7% among 360,000. AID 743279; in the data active means activity change below about -50%; inconclusive means mostly about -30% to -49%
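Secreted IL-1B measured by AlphaLISA bead assay after 16 h compound exposure of THP-1 cells; compounds (final up to 57.5 uM) added 1 h before LPS (250 ng/mL) and ATP (1.25 mM) stimulation; lower signal means less secretion.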
* hit, by the source's call; [ ] = remark or other dose. Unless noted, the call rests on the fitted dose curve; in most records, active means well fitted curve in the direction sought with a large enough effect; inconclusive means small, poorly fitted or top-dose-only effect, or another doubt; inactive means no such curve, though single readings can be large; an effect the other way counts as inactive or inconclusive. On the % scale 0 is the no-effect control and ±100 the full control effect.

CCCn1c(-c2cccnc2Cl)nc2cc(Cl)c(Cl)cc21 was read as ELG1 DNA repair 5.6%, RORg inh -13.2%, DT40 TDP1 CPT 14.6µM*, TDP1 cell noCPT inconclusive, Gal4-VP16 FLuc 12.0% and IL-1B inflam inh 7.0.
`CCc1nc(N2CCC(C)CC2)c2oc3ccccc3c2n1` gave ELG1 DNA repair -0.6%, RORg inh 11.2µM*, DT40 TDP1 CPT inconclusive, TDP1 cell noCPT inconclusive, Gal4-VP16 FLuc inconclusive and IL-1B inflam inh 13.2.
`COc1cccc(Cn2c(=O)n(-c3ccccc3C)c(=O)c3c2c2cc(C)ccc2n3C)c1` gave DT40 TDP1 CPT 18.4µM* and TDP1 cell noCPT 13µM*.
For CCOc1ccc(NC(=O)CC2C(=O)N(c3ccc(F)cc3)C(=O)N2Cc2ccc(OC)c(OC)c2)cc1 (stereo unspecified) the results were DT40 TDP1 CPT -24.6% and TDP1 cell noCPT inconclusive.
`CCOC(=O)N1CCN(C(=O)C[C@@H]2C[C@@]3(C(=O)OC)CCCCC=C3N(Cc3ccccc3)C2=O)CC1` gave DT40 TDP1 CPT inconclusive, TDP1 cell noCPT inconclusive and IL-1B inflam inh -3.1.
For CCc1cc(OCCOCCN(C)C)ccc1Cl the results were ELG1 DNA repair -6.2%, RORg inh -0.4%, DT40 TDP1 CPT inconclusive, TDP1 cell noCPT inconclusive, Gal4-VP16 FLuc -9.1% and IL-1B inflam inh -5.1.
Screening CN(C)S(=O)(=O)N1CCC(Oc2ccc(C(=O)N3CCCCCCC3)cc2)CC1 returned ELG1 DNA repair inconclusive, RORg inh inconclusive, DT40 TDP1 CPT 16.4µM*, TDP1 cell noCPT 16.4µM*, Gal4-VP16 FLuc inconclusive and IL-1B inflam inh 0.0.
`COc1cc(NC(=O)C(NS(=O)(=O)c2ccc3c(c2)CCCC(=O)N3)C(C)C)cc(OC)c1` (stereo unspecified) gave DT40 TDP1 CPT 1.6% and TDP1 cell noCPT -4.6%.
`CCCC1=NN(C(=O)Cc2ccc(OC)c(OC)c2)C(O)(C(F)(F)F)C1` (stereo unspecified) gave ELG1 DNA repair -9.2%, RORg inh inconclusive, DT40 TDP1 CPT -17.4%, TDP1 cell noCPT -24.9%, Gal4-VP16 FLuc -19.1% and IL-1B inflam inh 49.2.
For O=C(NC(=S)Nc1c(Cl)cc(Cl)cc1Cl)c1ccccc1 the results were DT40 TDP1 CPT 23.1µM*, TDP1 cell noCPT 9.2µM* and IL-1B inflam inh -1.2.
Fc1ccc2c(c1)-c1nc(-c3ccccc3)cc(-c3ccccc3)c1CO2 was read as DT40 TDP1 CPT inconclusive and TDP1 cell noCPT -26.9%.
For CCOC(=O)c1ccc(NC(=O)CC2C(=O)N(c3ccc(F)cc3)C(=O)N2Cc2cccnc2)cc1 (stereo unspecified) the results were DT40 TDP1 CPT 18.4µM* and TDP1 cell noCPT 14.6µM*.
For COc1cc(-c2noc(C)c2C#CC2(O)CCCCC2)cc(OC)c1OC the results were ELG1 DNA repair inconclusive, RORg inh 0.2%, DT40 TDP1 CPT inconclusive, TDP1 cell noCPT 20.6µM*, Gal4-VP16 FLuc -0.5% and IL-1B inflam inh inconclusive.
`COCC1CCN(C(=O)c2ccc3oc(C(C)C)nc3c2)C1` (stereo unspecified) gave DT40 TDP1 CPT 3.2%, TDP1 cell noCPT 3.0% and IL-1B inflam inh 0.3.
Cc1cccn2c(=O)c3cc(C(=O)NCCc4ccccc4)c(=N)n(Cc4ccco4)c3nc12 was read as ELG1 DNA repair 14.6µM*, RORg inh 1.0%, DT40 TDP1 CPT 20.6µM*, TDP1 cell noCPT 10.3µM*, Gal4-VP16 FLuc -17.6% and IL-1B inflam inh 3.9.

Screening data as filed in PubChem BioAssay.
